According to PubChem BioAssay (NCI):
About 83,000 compounds went through this panel and 20% of them were active in at least one assay; those are over-represented in the sample as a whole.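 Testing used 96-well plates and a 48-hour single-concentration exposure. Example: -40 means 40% of the starting cells died.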 Values without a mark were called inactive. Active and inactive are the calls of the source. Rule for the calls: active = growth percent below 10; inactive = the rest.

System: NCI-H522 lung
Assay: NCI-60 one-dose screen, 48 h (100 = growth as untreated, 0 = no growth, -100 = all killed)
Details: 10 µM unless noted

Row | Compound | growth
1 | COc1ccc(/C(C)=C(/c2ccc(OCCCN(C)C)cc2)c2ccc(OC(=O)c3ccccc3)cc2)cc1 | 75.1%
2 | COc1ccc2nc(Cl)c(/C=C3\CC(c4ccccc4)=NN(c4ccccc4)C3=O)cc2c1 | 65.6%
3 | CC(C)(C)c1cc(Cl)c(O)c(CNCCO)c1 | 106%
4 | CCS/C(Nc1ccccc1)=C(\C#N)C(=O)Nc1ccc(OC)cc1 | 0.635% (active)
5 | COc1ccc(/C=C/c2c(C(=O)/C=C/c3ccccc3)c(C)nc3ccccc23)cc1 | -24.5% (active)
6 | C#COc1cccc(Nc2ncnc3cc(NC(=O)[C@@H](C)Cl)ccc23)c1 | -34.7% [6.25 µM] (active)
7 | COc1ccc(Cn2cc3c(c2-c2ccccc2)CCc2cnoc2-3)cc1 | 12.1%
8 | Cc1cc2c(cc1C)N(C(=O)CCl)CC(=O)N2 | -81.7% (active)
9 | Oc1c(CN2CCC(N3CCCCC3)CC2)cc(Cc2cc(CN3CCC(N4CCCCC4)CC3)c(O)c3ncccc23)c2cccnc12 | -34.7% (active)
10 | OCCNCCNC(Cc1ccc(Cl)cc1)c1ccccc1 (stereo not drawn) | 64.1%
11 | COc1cccc(-c2cc(-c3cccc(Cl)c3)c(C#N)c(=O)[nH]2)c1 | 62.2%
12 | CN(C)CCCNC(=O)c1cncnc1Nc1ccc(OCc2cccc(F)c2)c(Cl)c1 | -60.4% (active)
13 | O=C1Nc2ccccc2C1(c1c[nH]c2ccccc12)c1c[nH]c2ccccc12 | 21.6%
14 | Cc1cc(Nc2ccc(C(=O)N3CCCC3)cc2)nc(NCCCNc2ccnc3cc(Cl)ccc23)n1 | 65.6%
15 | NC1(CO)COC(c2ccccc2)OC1 (stereo not drawn) | 87.1%
16 | O=C(CCCCCNC(=O)c1cc(=O)c(O)co1)Nc1ccccc1 | 90.9%
17 | O=S(=O)(NCCNc1nccc(-c2c(-c3cccc(O)c3)nc3occn23)n1)c1ccc(Br)cc1 | 24.5%
18 | C/C(=N\O)c1ccc(NC(=O)CSc2nnc(-c3cc(-c4ccc(S(N)(=O)=O)cc4)nc4ccccc34)n2-c2ccccc2)cc1 | 67.4%

System: A549/ATCC NSCLC
Assay: as above
Details: 10 µM unless noted

Row | Compound | growth
19 | COc1ccc2c(c1)c(-c1nc(-c3c[nH]c4ncccc34)cs1)cn2CCO | 66.9%
20 | O=C(NNC(=O)c1ccc(NC(=O)c2ccccn2)cc1)Nc1ccc2ccccc2c1 | 108%
21 | COc1ccc(/C=C/C(=O)c2cc(OC)c(OC)c(OC)c2)cc1OCC(=O)Nc1nc2ccc(OC(F)(F)F)cc2s1 | 14.7%
22 | O=C(CN1CCCCCC1)Nc1nc2ccc(NCc3ccc(Cl)cc3)cc2s1 | 98.7%
23 | CCCCCCCCCCCCCCCCCCOc1ccccc1CC(=O)NCC[N+]1(C)CCCCC1 | 51.2%
24 | COc1cc(-c2nc3sccn3c2-c2ccnc(NCCNS(=O)(=O)c3ccc(Cl)cc3)n2)ccc1F | 30%
25 | S=c1nc2oc(-c3ccccc3)c(-c3ccccc3)c2c(/N=C\c2ccco2)[nH]1 | 95.3%
26 | O=C1Nc2ccccc2/C1=C\c1c[nH]c2ccc(Br)cc12 | 73.5%
27 | COc1ccc(Nc2ncccc2/C=C/C(=O)c2cc(OC)c(OC)c(OC)c2)cc1 | -57.1% (active)
28 | COc1cc(OC)c(/C=C/C(=O)c2c(O)cc(OC)c(C3CCN(C)CC3)c2OC)c(OC)c1 | -60.7% (active)
29 | N#Cc1c(-c2ccccc2)nc(SCc2nnc(-c3ccc(Cl)cc3)o2)[nH]c1=O | 78.2%
30 | CC(=O)ON1CCCC(P(=O)(OCCSC(=O)C(C)(C)C)OCCSC(=O)C(C)(C)C)C1=O (stereo not drawn) | 33.5%
31 | COc1cccc(CCNc2ncnc3c2ncn3Cc2nnc3c4ccccc4c(Cl)nn23)c1 | 77.8%
32 | O=C(CN1CCN(c2cc3c(cc2F)c(=O)c(C(=O)O)cn3C2CC2)CC1)N/N=C/c1ccco1 | 90.6%
33 | COc1ccc(C2=CC(c3cc(OC)c(OC)c(OC)c3)n3ncnc3N2)cc1 (stereo not drawn) | 14.3%
34 | O=C(CI)NC(=O)NC(=O)NCc1ccccc1 | 92.9%
35 | CC[C@]12C=CCN3CC[C@@]4(c5ccc(OC)cc5N(C)[C@H]4[C@@](O)(C(=O)OC)[C@@H]1OC(=O)CCC[P+](c1ccccc1)(c1ccccc1)c1ccccc1)[C@@H]32 | 13.4%
36 | CC1CCN(C(=S)SCC(=O)NC(=O)c2ccccc2)CC1 | 105%
37 | C=C1C(=O)O[C@H]2[C@H]1CC/C(COC(=O)c1cc3cc(Cl)ccc3[nH]1)=C\CC[C@@]1(C)O[C@@H]21 | -67.5% (active)
38 | COC(=O)/C=C1/SC(=Nc2ccc([N+](=O)[O-])cc2)N(CCc2c[nH]c3ccc(O)cc23)C1=O | 69.3%

Row | Compound | growth
39 | COc1ccc(CCN(CC(=O)N(CC(N)=O)C2CCC[C@@H]2OCc2ccccc2)C(=O)CN(C(=O)CN(CCc2ccc(Cl)cc2)C(=O)CN(C(=O)CN(C)Cc2ccccc2F)[C@H](C)C2CCCCC2)[C@H](C)C2CCCCC2)cc1OC (stereo partly drawn) | 23.4%
40 | CC(=O)OC[C@]12CC[C@@H]([C@@H](C)c3nnc(-c4ccncc4)o3)[C@@H]1[C@H]1CC[C@@H]3[C@@]4(C)CC[C@H](OC(C)=O)C(C)(C)[C@@H]4CC[C@@]3(C)[C@]1(C)CC2 | 62.5%
41 | COc1ccc(/C(C)=C(/c2ccc(OCCCN(C)C)cc2)c2ccc(OC(=O)c3ccccc3)cc2)cc1 | 69.4%
42 | COc1ccc2nc(Cl)c(/C=C3\CC(c4ccccc4)=NN(c4ccccc4)C3=O)cc2c1 | 65.2%
43 | CC(C)(C)c1cc(Cl)c(O)c(CNCCO)c1 | 109%
44 | CCS/C(Nc1ccccc1)=C(\C#N)C(=O)Nc1ccc(OC)cc1 | 34.6%
45 | COc1ccc(/C=C/c2c(C(=O)/C=C/c3ccccc3)c(C)nc3ccccc23)cc1 | 20.2%
46 | C#COc1cccc(Nc2ncnc3cc(NC(=O)[C@@H](C)Cl)ccc23)c1 | 6.69% [6.25 µM] (active)
47 | COc1ccc(Cn2cc3c(c2-c2ccccc2)CCc2cnoc2-3)cc1 | 20.5%
48 | Cc1cc2c(cc1C)N(C(=O)CCl)CC(=O)N2 | 88.1%
49 | Oc1c(CN2CCC(N3CCCCC3)CC2)cc(Cc2cc(CN3CCC(N4CCCCC4)CC3)c(O)c3ncccc23)c2cccnc12 | 22.9%
50 | OCCNCCNC(Cc1ccc(Cl)cc1)c1ccccc1 (stereo not drawn) | 88.1%
51 | COc1cccc(-c2cc(-c3cccc(Cl)c3)c(C#N)c(=O)[nH]2)c1 | 70.9%
52 | CN(C)CCCNC(=O)c1cncnc1Nc1ccc(OCc2cccc(F)c2)c(Cl)c1 | -58% (active)
53 | O=C1Nc2ccccc2C1(c1c[nH]c2ccccc12)c1c[nH]c2ccccc12 | 58.7%
54 | Cc1cc(Nc2ccc(C(=O)N3CCCC3)cc2)nc(NCCCNc2ccnc3cc(Cl)ccc23)n1 | 104%
55 | NC1(CO)COC(c2ccccc2)OC1 (stereo not drawn) | 101%
56 | O=C(CCCCCNC(=O)c1cc(=O)c(O)co1)Nc1ccccc1 | 97.6%
57 | O=S(=O)(NCCNc1nccc(-c2c(-c3cccc(O)c3)nc3occn23)n1)c1ccc(Br)cc1 | 20.9%
58 | C/C(=N\O)c1ccc(NC(=O)CSc2nnc(-c3cc(-c4ccc(S(N)(=O)=O)cc4)nc4ccccc34)n2-c2ccccc2)cc1 | 79.5%
